The record followed here is PubChem BioAssay (NCATS).

Records with an inconclusive call do not appear. A call without a number means that no potency is given here. Activity calls are given as the source filed them. Calls come from the whole dose curve; as a rule, active = well fitted inhibition curve with a large enough effect; inconclusive = small, poorly fitted or top-dose-only effect; inactive = flat fitted curve, though single readings scatter.
Potency is the fitted concentration of half-maximal effect.

The nature of this test: P-glycoprotein substrates identified in KB-8-5-11 adenocarcinoma cell line, qHTS therapeutic library screen (AID 1346987). Note: nearly all actives have a fitted effect of over 65% in size. The note with it: KB-8-5-11 (P-gp overexpressing) viability, CellTiter-Glo, 72 h; series mostly up to 44.5 µM. The gist of the method: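 KB-8-5-11: colchicine-selected sub-line of KB-3-1 over-expressing P-gp; assay medium lacked colchicine. 72 h drug exposure at 37 degree C, CellTiter-Glo.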
For orientation: Quantitative high-throughput screening tests each substance at several concentrations.
As for `Nc1ccc(C(=O)Nc2ccccc2N)cc1`, the Potency is 16.4 µM (active).
With `Cc1ccc(C(=O)C(C)CN2CCCCC2)cc1` (configuration not stated) the entry was “inactive”.
With `CC(C)NC[C@@H](O)COc1cccc2ccccc12` the entry was “inactive”; with `CN(C)C(=S)SC(=S)N(C)C`, “inactive”; with `CC(Cc1ccccc1)(NC(=O)CN)c1ccccc1` (configuration not stated), “inactive”.
To `O=C(N/N=C/c1ccccc1O)c1ccncc1` belongs “inactive”.
`C[C@@H]1CN(CCCn2c3ccccc3c3ccccc32)C[C@H](C)N1`: the Potency is 14.6 µM (active).
To `CCOc1ccc2nc3cc(N)ccc3c(N)c2c1` belongs “inactive”.
With `CCCCCCCCCCCCCCCC[N+](C)(C)CCN(Cc1ccc(OC)cc1)c1ncccn1` the entry was “inactive”; with `CCN(CC)C(=O)/C(C#N)=C/c1cc(O)c(O)c([N+](=O)[O-])c1`, “inactive”; with `CCOc1ccc(NC(=O)CC(C)O)cc1` (configuration not stated), “inactive”.
With `COc1ccc(CCN2CCC(Nc3nc4ccccc4n3Cc3ccc(F)cc3)CC2)cc1` the figure was 20.6 µM (active); with `COC(=O)C1=C(C)NC(C)=C(C(=O)O[C@@H]2CCCN(Cc3ccccc3)C2)[C@@H]1c1cccc([N+](=O)[O-])c1`, 20.6 µM (active); with `CC(O)(P(=O)(O)O)P(=O)(O)O`, “inactive”.
Take `CCCC(=O)O[C@]1(C(=O)CO)CC[C@H]2[C@@H]3CCC4=CC(=O)CC[C@]4(C)[C@H]3[C@@H](O)C[C@@]21C`: the Potency entry is “inactive”.
To `CCOC(=O)OC(C)OC1=C(C(=O)Nc2ccccn2)N(C)S(=O)(=O)c2ccccc21` (configuration not stated) belongs “inactive”.
For the molecule `O=C1OC2(c3ccc(O)cc3Oc3cc(O)ccc32)c2ccccc21`, the Potency result was “inactive”.
With `CCC(C(=O)OCCN(CC)CC)c1ccccc1` (configuration not stated) the entry was “inactive”; with `Cc1ccc(Nc2c(F)cccc2Cl)c(CC(=O)O)c1`, “inactive”; with `CCC(=O)c1c(O)cc(O)cc1O`, “inactive”.
With `COc1cc(C(=S)N2CCOCC2)cc(OC)c1OC` the entry was “inactive”; with `COC(=O)CCc1ccc(OCC(O)CNC(C)C)cc1` (configuration not stated), “inactive”; with `C[C@]12C=CC(=O)C=C1[C@@H](F)C[C@@H]1[C@@H]2[C@@H](O)C[C@@]2(C)[C@H]1CC[C@]2(O)C(=O)CO`, “inactive”.
Consider `Cc1nc2n(c(=O)c1CCN1CCC(c3noc4cc(F)ccc34)CC1)CCC[C@H]2O`, for which the Potency entry was “inactive”.
With `COc1ccc(CN2CCN(C(c3ccc(F)cc3)c3ccc(F)cc3)CC2)c(OC)c1OC` the figure was 23.1 µM (active).
With `CC(C)n1nc(-c2cc3cc(O)ccc3[nH]2)c2c(N)ncnc21` the figure was 0.366 µM (active).
To `COCc1c(C(C)C)nc(C(C)C)c(/C=C/[C@@H](O)C[C@@H](O)CC(=O)O)c1-c1ccc(F)cc1` belongs 0.731 µM (active).
As to `CCCCCCCCCCOCC(O)CN` (configuration not stated), the Potency result was “inactive”.
To `CC(C)N=C(N)/N=C(\N)Nc1ccc(Cl)cc1` belongs “inactive”.
With `C[C@H](O)C(=O)Nc1c(I)c(C(=O)NC(CO)CO)c(I)c(C(=O)NC(CO)CO)c1I` the entry was “inactive”.
To `CC(O)C(=O)O` (configuration not stated) belongs “inactive”.
Regarding `CNC(=O)CN(CCN(CCN(CC(=O)[O-])CC(=O)NC)CC(=O)[O-])CC(=O)[O-].O.[Gd+3]`, the Potency result is “inactive”.
